Some test systems named below: DU-145 prostate; K-562 leukemia; MALME-3M melanoma; MDA-MB-231 breast; RXF 393 renal; SF-268 CNS; SF-295 CNS; SF-539 CNS; UACC-257 melanoma; M14 melanoma; HCT-15 colon; HT29 colon; SNB-75 CNS; SNB-19 CNS; U251 CNS; PC-3 prostate; SK-MEL-5 melanoma; UACC-62 melanoma; LOX IMVI melanoma; SK-MEL-28 melanoma.
What all share (assay): NCI-60 one-dose screen, 48 h (100 = growth as untreated, 0 = no growth, -100 = all killed)
Holding throughout (conditions): 10 µM unless noted

The source of these data is PubChem BioAssay (NCI).

Compounds without any hit were thinned out: in the full panel of roughly 83,000, 20% have a hit.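 Method: cells in 96-well plates; compound added at one concentration; 48 h incubation; percent growth measured; values under 10 scored active.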 Unmarked numbers belong to inactive results. Calls of active or inactive are those of the source.

As to `Cn1cc(-c2noc(-c3cn(C)c4ncc(Br)cc34)n2)c2cc(Cl)ccc21`, the growth with DU-145 prostate was 87%; in the assay with K-562 leukemia it was 66.3%; in the assay on MALME-3M melanoma it was 35.4%; in the assay on MDA-MB-231 breast it was 57.2%; in the assay with RXF 393 renal, 105%; in the assay on SF-268 CNS it was 59.1%. In addition, the growth with SF-295 CNS is 63%; in the assay with SF-539 CNS it was 48.9%; with UACC-257 melanoma, 99.2%; with M14 melanoma, 82.4%; in the assay on HCT-15 colon, 87.6%; in the assay on HT29 colon, 67.3%. Also, the growth is 56.2% in the assay with SNB-75 CNS; 63% in the assay with SNB-19 CNS; 97.5% with U251 CNS; 80.3% in the assay on PC-3 prostate; 83.9% in the assay with SK-MEL-5 melanoma; 78.5% in the assay on UACC-62 melanoma. The growth was 65.4% in the assay with LOX IMVI melanoma and 86.8% with SK-MEL-28 melanoma.

In the case of `CC1(C(=O)O)CCC(N)(C(=O)O)C1(C)C` (stereo not given), the growth in the assay on DU-145 prostate is 118%; with K-562 leukemia it was 107%; in the assay on MALME-3M melanoma it was 113%; in the assay with MDA-MB-231 breast, 108%; with RXF 393 renal, 126%; in the assay with SF-268 CNS it was 112%. Besides, the growth was 97.3% in the assay with SF-295 CNS; 108% with SF-539 CNS; 121% with UACC-257 melanoma; 110% in the assay with M14 melanoma; 106% in the assay on HCT-15 colon; 103% with HT29 colon. The growth in the assay with SNB-75 CNS is 90%; in the assay on SNB-19 CNS it was 105%; in the assay with U251 CNS it was 105%; with PC-3 prostate it was 88.8%; in the assay on SK-MEL-5 melanoma it was 107%; in the assay with UACC-62 melanoma, 107%. Further, the growth with LOX IMVI melanoma and with SK-MEL-28 melanoma was 109% throughout.

`Cc1nc(-c2ccccc2)sc1CC#N`: the growth was 116% with DU-145 prostate; 94.2% in the assay with K-562 leukemia; 128% in the assay with MALME-3M melanoma; 116% in the assay with MDA-MB-231 breast; 118% with RXF 393 renal; 106% with SF-268 CNS. Further, the growth in the assay with SF-295 CNS is 101%; in the assay on SF-539 CNS, 111%; in the assay with UACC-257 melanoma, 123%; in the assay on M14 melanoma, 125%; with HCT-15 colon it was 102%; in the assay with HT29 colon, 105%. Further, the growth is 113% with SNB-75 CNS; 103% in the assay on SNB-19 CNS; 100% in the assay on U251 CNS; 108% with PC-3 prostate; 107% with SK-MEL-5 melanoma; 106% in the assay on UACC-62 melanoma. The values for the growth in the assay with LOX IMVI melanoma and in the assay with SK-MEL-28 melanoma were 102% and 120%, respectively.

Consider `CC(C)[N+](C)(C)CC(O)COc1cccc2ccccc12` (stereo not given), for which the growth in the assay on DU-145 prostate is 106%; with K-562 leukemia, 106%; in the assay on MALME-3M melanoma, 103%; in the assay with MDA-MB-231 breast, 103%; in the assay with RXF 393 renal it was 115%; in the assay with SF-268 CNS it was 94%. The growth in the assay on SF-295 CNS was 104%; in the assay on SF-539 CNS, 96%; in the assay on UACC-257 melanoma, 90.4%; in the assay with M14 melanoma, 107%; in the assay with HCT-15 colon, 97.1%; in the assay with HT29 colon it was 111%. For the same compound, the growth was 109% in the assay with SNB-75 CNS; 103% in the assay on SNB-19 CNS; 101% with U251 CNS; 92.2% with PC-3 prostate; 107% in the assay with SK-MEL-5 melanoma; 101% in the assay with UACC-62 melanoma. In addition, the growth is 93.2% in the assay on LOX IMVI melanoma and 113% with SK-MEL-28 melanoma.

Consider `CCOC(=O)CCC[P+](c1ccccc1)(c1ccccc1)c1ccccc1`, for which the growth with DU-145 prostate was 90%; in the assay on K-562 leukemia, 57.9%; in the assay on MALME-3M melanoma, 75.4%; with MDA-MB-231 breast it was 80.9%; in the assay on RXF 393 renal it was 108%; with SF-268 CNS it was 83.2%. For the same compound, the growth with SF-295 CNS was 105%; in the assay with SF-539 CNS, 89.5%; in the assay on UACC-257 melanoma, 27.2%; with M14 melanoma, 87.9%; in the assay on HCT-15 colon it was 102%; in the assay with HT29 colon, 70.2%. The growth is 86.8% with SNB-75 CNS; 96% with SNB-19 CNS; 52.6% in the assay with U251 CNS; 69.5% in the assay with PC-3 prostate; 48.5% with SK-MEL-5 melanoma; 65% with UACC-62 melanoma. Moreover, the growth is 83% in the assay on LOX IMVI melanoma and 83.8% in the assay on SK-MEL-28 melanoma.

Take `COC(=O)c1cc(O)c2c(c1C(=O)OC)C[C@H]1[C@@H]3CC=C4C[C@@H](O)CC[C@]4(C)[C@H]3CC[C@]21C`: the growth is 79% with DU-145 prostate; 20% in the assay on K-562 leukemia; 28.3% in the assay with MALME-3M melanoma; 2.21% (active) in the assay with MDA-MB-231 breast; -60.6% (active) with RXF 393 renal; 66.8% in the assay with SF-268 CNS. Also, the growth with SF-295 CNS is -14.5% (active); with SF-539 CNS, 8.9% (active); with UACC-257 melanoma, 14.3%; in the assay with M14 melanoma, 11.6%; with HCT-15 colon, 24.6%; with HT29 colon it was 16.2%. Moreover, the growth in the assay on SNB-75 CNS was 62.2%; with SNB-19 CNS, 66.9%; in the assay on U251 CNS, 37.5%; in the assay on PC-3 prostate, 41.3%; with SK-MEL-5 melanoma, 1.59% (active); in the assay on UACC-62 melanoma, 40.9%. Further, the growth is 9.77% (active) with LOX IMVI melanoma and 46.3% in the assay on SK-MEL-28 melanoma.

On to `COc1ccc(N(c2nc(-c3ccc([N+](=O)[O-])cc3)cs2)C(C)C)cc1`, for which the growth with DU-145 prostate was 86.1%; in the assay with K-562 leukemia it was 55.1%; in the assay on MALME-3M melanoma, 94.6%; with MDA-MB-231 breast, 73.9%; in the assay on RXF 393 renal, 102%; in the assay on SF-268 CNS it was 83.5%. For the same compound, the growth with SF-295 CNS is 89.8%; in the assay on SF-539 CNS it was 88.7%; with UACC-257 melanoma, 80.5%; in the assay on M14 melanoma it was 89.9%; with HCT-15 colon, 88%; with HT29 colon, 97.2%. The growth with SNB-75 CNS is 103%; in the assay on SNB-19 CNS, 89.9%; with U251 CNS, 90.3%; in the assay on PC-3 prostate it was 84%; in the assay on SK-MEL-5 melanoma, 78.9%; in the assay with UACC-62 melanoma it was 68.4%. Moreover, the growth with LOX IMVI melanoma is 80.9%; in the assay with SK-MEL-28 melanoma it was 103%.
